# Hits are enriched below; roughly 4% of the tested compounds scored in any of these assays.
# NALP3 yeast inh: inhibitors of NALP3 inflammasome in yeast. Yeast reconstituted NLRP3/ASC/caspase-1, beta-gal luminescence, 24 h. inhibition, % at 10 µM. 0.39% of 330,000 active. AID 2825;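 active means inhibition of 50% or more; inactive means inhibition below 50%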;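 further: plate controls were induced DMSO wells for no effect and uninduced yeast grown without galactose for full effect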
# TIM10 inh: TIM10 yeast growth inhibition; S. cerevisiae TIM10 strain growth, BacTiter-Glo luminescence, 24 h; inhibition, % at 10 µM; 1.4% of 330,000 active; AID 463195;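 active means inhibition of 40% or more at the single tested concentration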;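 further: wild-type TIM10 isogenic control strain grown at permissive 25 °C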
# tim10-1 inh: inhibits growth of tim10-1 mutant yeast; AID 463190; S. cerevisiae tim10-1 ts strain growth, BacTiter-Glo, 24 h; 2.2% of 330,000 active; inhibition, % at 20 µM;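 active means inhibition of at least 40%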;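 further: mutant grown at 25 °C; 0% = DMSO wells with yeast and 100% = wells holding no yeast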
# tim23-1 inh: inhibits growth of tim23-1 mutant yeast | S. cerevisiae tim23-1 growth, BacTiter-Glo luminescence, 24 h | inhibition, % at 20 µM | 1.3% of 330,000 active;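 active means growth inhibition of the mutant yeast at or above 50%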;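 further: temperature-sensitive mutant grown at 25 °C; plate controls were DMSO-treated mutant yeast for no effect and medium wells lacking yeast for full effect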
# NALP1 yeast inh: NALP1 inhibition | S. cerevisiae NALP1/ASC/caspase-1 growth, X-gal OD620, 72 h | inhibition, % at 10 µM | 0.61% of 280,000 active | AID 2071; in the data active means inhibition mostly above about 24%, no sharp cut-off; inactive means mostly below about 32%
# tim23-1 confirm: confirmation of tim23-1 mutant yeast growth inhibitors; shares compounds with tim23-1 inh; S. cerevisiae tim23-1 growth, BacTiter-Glo luminescence, 24 h; inhibition, % at 20 µM; 83% of 4,400 active; AID 463218;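 active means inhibition above about 39% in either of two replicate wells at 20 µM, limit read from the data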;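 further: temperature-sensitive tim23-1 mutant grown at 25 °C; 0% = DMSO wells with yeast and 100% = medium wells without yeast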
# Numbers without * were called inactive; . = no result given.
SMILES,NALP3 yeast inh,TIM10 inh,tim10-1 inh,tim23-1 inh,NALP1 yeast inh,tim23-1 confirm
O=c1[nH]ccc2c(O)cccc12,-1,7,-3,-21,.,.
CC1CCC(NC(=O)c2cc(C3CC3)nn2-c2ccccc2)CC1 (centres undefined),22,14,38,50*,.,46*
COc1ccc2c(c1)C(=O)N(c1ccc(C)cc1C)C(=O)C2(C)C,34,36,33,55*,20,57*
O=C(O)c1ccc(N=Cc2c(O)ccc3oc4c(c23)CCCC4)cc1,13,25,14,66*,-1,71*
COc1ccc(S(=O)(=O)N2CCCCCC2)cc1,-11,25,33,26,-11,.
Cc1nnc(SCC(=O)c2ccc(Cl)cc2)s1,2,5,29,12,12,.
COc1ccccc1C(=O)COC(=O)Cc1ccccc1F,29,14,19,52*,.,54*
CC(C)CC(=O)Nc1ccccc1N1CCN(C(=O)c2ccccc2)CC1,11,4,13,76*,-3,7
Cc1cc(C)nc(SCC(=O)NNS(=O)(=O)c2ccc(C#N)cc2)n1,6,-1,-6,11,.,.
Cc1ccc(C(=O)O/N=C(\N)c2ccccn2)c(Cl)c1,35,33,36,51*,17,54*
O=C(CCl)NNC(=O)c1c(O)c2ccccc2[nH]c1=O,8,-24,-40,11,3,.
CC(C)Cn1c(=O)c2ccccc2n2c(CCC(=O)O)nnc12,-1,9,1,2,8,.
COc1ccccc1NC(=O)C(C)OC(=O)CCNS(=O)(=O)c1ccc(C)c(C)c1 (centres undefined),5,-8,13,4,.,.
Oc1ccc(/C=N/N(c2ccccc2)c2ccccc2)cc1O,7,21,31,68*,-2,45*
COc1cc(SC)ccc1C(=O)Nc1ccc2c(c1)OCCO2,31,-3,27,51*,11,45*
Clc1ccc(-c2cn3cccnc3n2)cc1Cl,-6,22,19,54*,5,33
Cc1ccc(S(=O)(=O)N2C[C@@H]3[C@H]4CC[C@H](C4)[C@@H]3[C@@H](C)[C@H]2c2ccco2)cc1,.,8,28,50*,.,34
O=C(CN(c1cccc(Cl)c1)S(=O)(=O)c1ccc(Cl)cc1)N1CCc2ccccc2C1,-3,13,14,28,18,.
COc1cc2oc(=O)cc(-c3ccc(-c4ccc(O)cc4)cc3)c2c(OC)c1OC,.,1,28,56*,.,35
Cc1cccc(NC(=O)c2ccc3c(c2)CCN3S(C)(=O)=O)c1,14,21,8,10,12,.
CC(OC(=O)c1cccc(-n2cnnn2)c1)C(=O)NC1(C#N)CCCCC1 (centres undefined),2,3,-2,2,.,.
COc1ccc(CC(=O)N/N=C(\C)CC(=O)NCc2ccco2)cc1OC,16,-13,-12,10,-9,.
Cc1ccnc(Nc2nc(-c3ccc(O)cc3O)cs2)c1,23,-6,-8,86*,-22,77*
COc1ccc(/C=C(\C#N)c2nc3ccccc3[nH]2)cc1O,31,-4,-29,51*,1,43*
OC(c1ccccc1)(C1CCCCC1)C(CN1CCOCC1)c1ccccc1 (centres undefined),1,27,18,50*,2,31
SMILES,NALP3 yeast inh,TIM10 inh,tim10-1 inh,tim23-1 inh,NALP1 yeast inh,tim23-1 confirm
CCOC(=O)C1CCCN(C(=S)Nc2ccc(Nc3ccccc3)cc2)C1 (centres undefined),8,20,38,52*,-18,41*
O=C(CCc1ccccc1)Oc1ccccc1[N+](=O)[O-],7,36,30,57*,.,67*
O=C(NCc1nc2ccccc2[nH]1)C1=C[C@H](C2CC2)C[C@H](OCc2ccc(CO)cc2)O1,17,-6,-18,-6,.,.
CCN1CCCC1CNc1ccc(S(C)(=O)=O)cc1[N+](=O)[O-] (centres undefined),6,3,-13,-2,12,.
COC(=O)C1=CN(Cc2ccc(OC)cc2)C=C(C(=O)OC)C1c1cc(OC)c(OC)c(OC)c1,19,17,22,28,11,.
CCOC(=O)CNc1c(-c2ccc(O)cc2)nc2ccc(Cl)cn12,12,24,19,42,18,.
O=C(Nc1ccccc1)Nc1ccc(Cl)c([N+](=O)[O-])c1,16,9,12,2,21,.
Cc1cc2cc(CN(CC3CCCO3)C(=S)Nc3ccccc3)c(=O)[nH]c2cc1C (centres undefined),13,32,18,55*,-39,50*
CCCCNC(=S)N/N=C/c1cc(C)ccc1C,11,24,18,53*,9,42*
O=C(/C=C/c1ccccc1)OCCCN=C1NS(=O)(=O)c2ccccc21,2,0,20,16,14,.
Cc1cc(OCC(=O)c2ccc(C(F)(F)F)cc2)n2cnnc2n1,6,-3,-12,96*,10,0
CN(C(=O)COC(=O)C12CC3CC(CC(Cl)(C3)C1)C2)c1ccccc1,-6,26,23,56*,.,44*
O=C(N/N=C/c1ccc[nH]1)c1ccccc1OCc1ccccc1Cl,13,18,28,45,6,.
COC(=O)CCN(c1ccccc1)S(=O)(=O)c1cc(-c2cc(C)no2)ccc1OC,-3,-4,29,32,20,.
COc1ccc2c(c1)NC(c1ccc(N(C)C)cc1)c1cccn1-2 (centres undefined),16,36,39,56*,-2,61*
O=Cc1cnc2ccccc2c1-c1ccccc1,21,2,12,63*,4,58*
Clc1cccc(-c2nc(-c3ccccn3)no2)c1,9,1,17,-6,-6,.
O=C(COc1ccccc1Br)c1ccc2c(c1)OCO2,7,7,19,12,.,.
O=C(c1ccc2c(c1)OCO2)N(c1ccc(Br)cc1)C1C=CS(=O)(=O)C1 (centres undefined),13,7,4,-8,6,.
O=C1C=C(c2ccc3[nH]ccc3c2)C[C@@H](c2ccc(F)cc2)C1,4,25,39,53*,.,50*
C=C1c2cccc(OC)c2O[C@H](C(=O)OCC)[C@@H]1CC(CC)CCCC (some centres undefined),.,16,27,51*,.,36
O=C1c2ccccc2C(=O)N1c1nc(-c2cccs2)cs1,34,25,25,77*,-7,41*
Cc1ccc(C)c(S(=O)(=O)N2CCN(C(=O)Cn3c(=O)cnc4ccccc43)CC2)c1,12,6,-13,-1,.,.
O=C(OCC(=O)N1CCc2ccccc2C1)c1cc(=O)[nH]c2ccccc12,-10,-12,5,11,.,.
COc1ccc(NC(=O)CN(C)C(=O)c2ccccc2Sc2ncnc3sc(C)c(C)c23)cc1,7,17,29,22,.,.
Cc1ccccc1Nc1nc2ccccc2s1,25,22,32,50*,31,35
CC(C)Oc1ccc(S(=O)(=O)N2CCOCC2)cc1NC(=O)Cc1cccs1,9,-2,4,-2,.,.
C#Cc1ccc([C@H]2C=C(C(=O)N3CCOCC3)O[C@@H](OCc3ccc(CO)cc3)C2)cc1,9,0,-2,2,0,.
C=CC[C@@H](CC(=O)NCCO)C(=O)NCCOC(=O)[C@@H](CC=C)Cc1ccc(F)cc1,10,18,9,13,.,.
COc1ccc(-c2c(C#N)c(N)nc3c2CCc2ccccc2-3)cc1OC,5,29,40,51*,30,34

# Source: PubChem (Sanford-Burnham Center for Chemical Genomics)
